Screening results: PubChem BioAssay, National Center for Advancing Translational Sciences (NCATS)
Sampled rows, rich in hits. Any-hit rate of the full collection: about 18%.
LDHA block: LDHA (human) enzyme inhibition | AID 1347041 | P00338 | 480,000 compounds, 0.15% hits | purified LDHA, NADH/diaphorase-resazurin fluorescence; stronger effect = lower value | activity change, % (values are at about 110 or 230 µM); in the data active means activity change below about -30%; inconclusive means mostly about -25% to -30%;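 further: plate controls were DMSO wells for no effect and wells without enzyme for full effect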
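Human LDH5 at 2 nM final in Tris HCl pH 7.4 with 0.06 mM NADH and 0.2 mM pyruvate, reacted 5 minutes at room temperature. Remaining NADH coupled via diaphorase/resazurin; resorufin fluorescence read at 0 and 20 minutes, normalized to enzyme-free and DMSO wells.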
DT40 TDP1 no CPT: qHTS for Inhibitors of human tyrosyl-DNA phosphodiesterase 1 (TDP1): qHTS in cells in absence of CPT; DT40 Tdp1-/- hTDP1 cells, no CPT, ATP luminescence, 48 h; Potency, µM (titrated, usually from 46.2 µM), without a hit: at the top dose activity change, negative = growth inhibition, most hits filed as inhibitors; 420,000 compounds, 15% hits; further: potency means the concentration at half of the fitted maximal effect; nearly all actives have a fitted effect of over 55% in size
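No-CPT arm: Tdp1-/-;hTDP1 DT40 cells (400/well) plus compounds, incubated ≥48 hr at 37 °C. Readout CellTiter-Glo luminescence.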
VP16 counter: Gal4-VP16 reporter inhibition counter-screen; Drosophila S2 Gal4-VP16 UAS-luciferase, luminescence, 20 h; Potency, µM (highest dose often 53.6 µM), for the others: at the top dose activity, negative = inhibition, usual class: inhibitors; 310,000 compounds, 3.5% hits; AID 2546;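 further: Gal4-VP16 expression switched on by copper sulfate through the metallothionein promoter; potency means the concentration at half of the fitted maximal effect; nearly all actives have a fitted effect of over 50% in size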
RORg inh: blocks mouse ROR gamma transcriptional activity; 310,000 compounds, 5.4% hits; Drosophila S2 Gal4-RORgamma UAS-luciferase reporter, 20 h; P51450; Potency, µM (highest dose often 53.6 µM), for the others: at the top dose activity change, negative = inhibition, hits mostly inhibitors; further: potency means the concentration at half of the fitted maximal effect; nearly all actives have a fitted effect of over 60% in size
Target sequence (P51450 whole entry, looked up, the tested form may be a part): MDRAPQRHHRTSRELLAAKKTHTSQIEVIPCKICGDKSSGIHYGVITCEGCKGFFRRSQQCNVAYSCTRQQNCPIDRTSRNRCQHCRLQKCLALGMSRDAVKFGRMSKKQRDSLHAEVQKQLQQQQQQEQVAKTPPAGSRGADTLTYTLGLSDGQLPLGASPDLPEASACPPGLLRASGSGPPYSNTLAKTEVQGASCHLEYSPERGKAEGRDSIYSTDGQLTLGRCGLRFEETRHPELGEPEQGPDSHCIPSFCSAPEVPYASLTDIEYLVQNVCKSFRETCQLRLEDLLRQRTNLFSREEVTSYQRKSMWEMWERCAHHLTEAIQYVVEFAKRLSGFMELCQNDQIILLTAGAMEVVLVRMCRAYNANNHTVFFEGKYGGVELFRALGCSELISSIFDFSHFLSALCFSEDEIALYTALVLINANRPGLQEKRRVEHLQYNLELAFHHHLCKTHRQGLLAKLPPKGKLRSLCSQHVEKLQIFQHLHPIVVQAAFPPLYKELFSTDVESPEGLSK
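Using a luciferase readout, inhibitors were identified by reduced reporter activity in Drosophila cells coexpressing a copper-inducible Gal4–ROR gamma fusion and UAS-driven Photinus luciferase, incubated 20 hr after 700 uM copper sulfate.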
IL1B secr inh: inhibitors of inflammasome signaling (IL-1 beta secretion); activity change, % at 57.5 µM; AID 743279; 360,000 compounds, 4.7% hits; THP-1 LPS/ATP IL-1B secretion, AlphaLISA, 16 h; stronger effect = lower value; in the data active means activity change below about -50%; inconclusive means mostly about -30% to -49%
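THP-1 cells pretreated 1 hr with compounds (up to 57.5 uM final), then stimulated with LPS (250 ng/mL final) plus ATP (1.25 mM final); secreted IL-1B measured by AlphaLISA after 16 hr, decreased signal indicating inhibition.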
DT40 TDP1 CPT: growth inhibition of DT40 Tdp1-/-;hTDP1 cells with camptothecin (screen for TDP1 inhibitors). chicken DT40 Tdp1-/-;hTDP1 cells + 20 nM CPT, ATP luminescence, 48 h. Potency, µM (doses to about 46.2 µM), for inactives: top-dose activity change, negative = growth inhibition, actives largely listed as inhibitors. 420,000 compounds, 12% hits. AID 686979; further: potency means the concentration at half of the fitted maximal effect; nearly all actives have a fitted effect of over 55% in size
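Chicken DT40 Tdp1-/- cells stably complemented with human TDP1 were seeded at 400 cells/well in medium containing 20 nM camptothecin, exposed to pin-transferred compounds, and grown at 37 °C for at least 48 hr. Viability was read as ATP luminescence.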
* marks the source's active call; other numbers are inactive results; ? = inconclusive; / = not tested or not shown; ! = repeats disagree; [ ] = remark or other dose. Unless noted, the call rests on the fitted dose curve; in most records, active means well fitted curve in the direction sought with a large enough effect; inconclusive means small, poorly fitted or top-dose-only effect, or another doubt; inactive means no such curve, though single readings can be large; an effect the other way counts as inactive or inconclusive. Unless noted, on the % scale 0 is the no-effect control and ±100 the full control effect.

SMILES	LDHA block	DT40 TDP1 no CPT	VP16 counter	RORg inh	IL1B secr inh	DT40 TDP1 CPT
COc1ccc(C(=O)c2cnc3cc4c(cc3c2C)OCO4)cc1	-6	?	2%	?	-56*	?
COCc1c(C(=O)Nc2nnc(C3CC3)s2)oc2ccccc12	0	12µM*	/	/	9	?
O=C(Nc1ccc(F)c(Cl)c1)c1cc(C2CCCCN2C(=O)C2CC2)on1 (stereo not given)	-2	15µM*	/	/	4	26µM*
NNc1ccccc1Br	1	/	/	/	/	/
Cc1ccc(F)cc1C(=O)N1CCCCC1c1cc(C(=O)Nc2ccc(F)c(Cl)c2)no1 (stereo not given)	-5	15µM*	/	/	-19	21µM*
O=C(NCc1ccccc1)c1ncoc1-c1cccs1	14	/	/	/	/	/
Cc1cc(OCc2cc(C(=O)N3CCC(Oc4cccnc4)CC3)no2)cc(C)c1Cl	-8	15µM*	?	-28%	-62*	13µM*
Cc1ccn2cc(-c3cc4ccccc4oc3=O)nc2c1	-1	?	?	2.5µM*	0	-21%
Cc1nn(Cc2ccccc2Cl)c(C)c1C(=O)NCC(c1cccs1)N1CCOCC1 (stereo not given)	1	-21%	/	/	46	-19%
O=C(Cc1cccc2ccccc12)NCCOc1ccccc1F	-1	-24%	2%	24%	-84*	-27%
CC(C)C(=O)Nc1ccc2[nH]cc(C(C(=O)O)N3CCCCC3)c2c1 (stereo not given)	-3	/	/	/	/	/
Cc1cccc(Nc2ncnc3nc[nH]c23)c1C	-12	-16%	-16%	36%	0	-14%
O=C(COC(=O)c1ccc(O)cc1O)Nc1cc(-c2ccccc2)nn1-c1ccccc1	-10	18µM*	/	/	-58*	?
CC(C)OCCCNc1ncnc2sc3c(c12)CCCC3	0	23µM*	/	/	/	21µM*
COc1ccc(N(Cc2cccs2)C(=O)COc2ccc([N+](=O)[O-])cc2)cc1	1	26µM*	/	/	/	?
Cc1cc2nc3c(=O)n(CCc4ccccc4)c(=O)[nH]c3nc2cc1N	11	21µM*	-2%	?	?	-22%
Cc1cccc(N(C)S(=O)(=O)c2ccc3oc(=O)ccc3c2)c1C	1	/	/	/	/	/
O=C(CNC(=O)c1cc(-c2cccs2)nc2ccccc12)NC1CC1	-6	/	/	/	/	/
CCOc1ccccc1C(=O)N(Cc1ccccc1)C1CCS(=O)(=O)C1 (stereo not given)	1	/	/	/	/	/
O=C(Cn1cnc2c(nnn2Cc2ccc(F)cc2)c1=O)Nc1ccc2c(c1)OCO2	3	/	/	/	/	/
COCCCN(Cc1cc(OC)c(OC)c(OC)c1)C(=S)Nc1cccc(SC)c1	0	8.2µM*	/	/	6	16µM*
CCCn1c(=O)c2sccc2n2c(CCCC(=O)NCCOC)nnc12	-8	0%	/	/	/	-2%
CCOC(=O)c1c(C)oc2c1C(=O)c1ccccc1C2=O	7	4.1µM*	-22%	?	60	4.6µM*
COc1ccc(N2CC(NC(=O)Nc3nc4c(C)cccc4s3)CC2=O)cc1 (stereo not given)	4	/	/	/	/	/
COc1ccc([C@H]2C[C@H](n3cc(C4CC4)nn3)[C@@H](O)CN2C(=O)C2CCCCC2)cc1	-5	3%	/	/	-16	-6%
SMILES	LDHA block	DT40 TDP1 no CPT	VP16 counter	RORg inh	IL1B secr inh	DT40 TDP1 CPT
COc1cc(C(=O)Nc2ccc(NC(=O)c3ccc(C(C)(C)C)cc3)cc2)cc(OC)c1OC	-6	3.3µM*	/	/	/	2.9µM*
CC1Sc2n(c3ccccc3[n+]2C)N=C1c1ccccc1 (stereo not given)	-2	1.5µM*	?	?	-5	1.5µM*
CCOc1ccccc1CNc1ccc(O)cc1	6	?	-10%[10 µM]	-36%	38	16µM*
O=C(Cc1ccc(C(F)(F)F)cc1)NCCc1ccccn1	2	/	/	/	/	/
CN(CCc1ccccc1)C(C(=O)c1ccc2c(c1)OCO2)c1nnnn1-c1ccccc1NC(=O)OC(C)(C)C (stereo not given)	2	16µM*	/	/	21	15µM*
COc1ccc(-c2nc3cnccn3c2NC2CCCC2)cc1	0	/	/	/	/	/
CC(=O)c1sc2c(c1OC(=O)c1ccc(Cl)cc1Cl)c(=O)n(-c1ccccc1)c(=S)n2-c1ccccc1	-2	21µM*	1%	21%	-60*	?
Cc1ccccc1S(=O)(=O)Cc1ccc(C(=O)NCCN(C)C)o1	-5	/	/	/	/	/
CCCNc1nc(Nc2ccc(C)cc2)c2cnn(C)c2n1	8	/	/	/	/	/
O=C(C1CCN(S(=O)(=O)N2CCOCC2)CC1)N1CCN(c2ccc(F)cc2)CC1	-4	10µM*	-7%	23%	9	8.2µM*
Cc1ccccc1-c1noc(CCC(=O)NCc2ccco2)n1	-1	3%	22%	22%	12	2%
CC(=O)Nc1ccc(CN2CCN(CCC(C)C)C(CCO)C2)cc1 (stereo not given)	0	-13%	6%	-10%	-23	-14%
COc1cccc(C2CC(=O)Nc3cc4c(cc32)OCCO4)c1OC(C)C (stereo not given)	3	?	-30%	?	11	?
Cc1ccc(-c2nnc(SCc3ccc(C#N)cc3)n2Cc2ccco2)cc1	4	?	-26%	?	-17	26µM*
COc1cc2c(-c3ccc(O)cc3)nc3c(c(C)nn3-c3ccccc3)c2cc1OC	3	18µM*	?	8%[10 µM]	22	12µM*
COc1ccccc1CNCC(=O)Nc1ccc(N(C)C)cc1	-10	?	-17%	1%	8	?
CCOc1cc(/C=C/C(=O)c2ccc(F)cc2)cc(Br)c1OC	3	/	/	/	/	/
O=C1CCC[C@@H]2C[C@@]3(C[C@@H]4CCN1[C@H]24)Nc1cc([N+](=O)[O-])ccc1NC3=NC1CCCCC1	3	11µM*	/	/	-11	26µM*
CCOC(=O)C1=C(O)/C(=C/c2cccc(OC)c2O)N=C1C	2	-17%	3%[10 µM]	-29%	30	?
COc1cc(OC)c(OC)cc1/C=C/c1nc2ccccc2[nH]c1=O	37	/	/	/	/	/
CCCC(=NC(C)CC)C1=C(O)CC(c2ccccc2)CC1=O (stereo not given)	-3	?	-10%	25%	-67*	?
COc1ccc(Cl)cc1NC(=O)Cc1ccc(NC(=O)N2CCCCc3ccccc32)cc1	-12	21µM*	/	/	/	18µM*
CCc1nnsc1C(=O)N(C)Cc1ccccc1Cl	1	/	/	/	/	/
Cn1c(=O)c2c(-c3ccccc3)n(-n3cnnc3)cc2n(C)c1=O	-6	?	?	18µM*	-17	26µM*
Cc1ccc(C(C)C)c(OCC(=O)NCc2ccc(Cn3cccn3)cc2)c1	-8	/	/	/	/	/
